Data: PubChem BioAssay
Where “and” joins values, the source holds several entries; their conditions need not be identical. Identical values can stand only once. Calls of active or inactive are those of the source. Unless noted, the rule behind the calls is not given here.

Assay: blockers of cellular phospholipid synthesis – cell-based, LOPAC library, screen 4, primary screen (AID 1347384)
Conditions: animal cells, phospholipid biosynthesis inhibition screen; at 10 µM

Question: For NC1[C@H]2CN(c3nc4c(cc3F)c(=O)c(C(=O)O)cn4-c3ccc(F)cc3F)C[C@@H]12 (stereo not given in full), which outcome is on record?
Answer: inactive

Question: With COc1ccc(CCN(C)CCCC(C#N)(c2cc(OC)c(OC)c(OC)c2)C(C)C)cc1OC (stereo not given) as the compound, how does the outcome read?
Answer: inactive

Question: Which outcome does the source give for N[C@@H](CC(=O)O)C(=O)O here?
Answer: inactive

Question: Which outcome does the source give for C[C@]12CCC(=O)C=C1CC[C@@H]1[C@@H]2CC[C@@]2(C)[C@H]1CC[C@]2(O)C(=O)CO here?
Answer: inactive

Question: Which outcome does the source give for O=c1[nH]c(=O)n([C@H]2C[C@H](O)[C@@H](CO)O2)cc1Br here?
Answer: inactive

Question: For CC1=C(CC(=O)O)c2cc(F)ccc2/C1=C\c1ccc(S(C)(=O)=O)cc1, which outcome is on record?
Answer: inactive

Question: For CCN1CCc2nc(N)oc2CC1, which outcome is on record?
Answer: inactive

Question: Which outcome does the source give for NC(=O)c1cn(Cc2c(F)cccc2F)nn1 here?
Answer: inactive

Question: With CSc1ccc(C(=O)c2[nH]c(=O)[nH]c2C)cc1 as the compound, how does the outcome read?
Answer: inactive

Question: Which outcome does the source give for CC(=O)Oc1cc(C(F)(F)F)ccc1C(=O)O here?
Answer: inactive

Question: For NC(N)=NCCC[C@H](N)C(=O)O, which outcome is on record?
Answer: inactive

Question: With O=C1NC(=O)[C@@]2(CCOc3ccc(F)cc32)N1 as the compound, how does the outcome read?
Answer: inactive

Question: With C[N+](C)(C)CCOC(=O)CCC(=O)OCC[N+](C)(C)C as the compound, how does the outcome read?
Answer: inactive

Question: With Cc1nc2c([nH]1)c(=O)n(C)c(=O)n2Cc1ccco1 as the compound, how does the outcome read?
Answer: inactive

Question: With OCCN1CCN(CC/C=C2/c3ccccc3Sc3ccc(C(F)(F)F)cc32)CC1 as the compound, how does the outcome read?
Answer: inactive

Question: With CC(C)(C)c1ccc(C(=O)CCCN2CCC(OC(c3ccccc3)c3ccccc3)CC2)cc1 as the compound, how does the outcome read?
Answer: inactive

Question: For Nc1cc(=O)[nH]c(N)n1, which outcome is on record?
Answer: inactive

Question: For CC(=O)[C@@]1(O)CC[C@H]2[C@@H]3CCC4=CC(=O)CC[C@]4(C)[C@H]3CC[C@@]21C, which outcome is on record?
Answer: inactive

Question: With COC(=O)C1=C(C)NC(C)=C(C(=O)OC(C)(C)CN(C)CCC(c2ccccc2)c2ccccc2)C1c1cccc([N+](=O)[O-])c1 (stereo not given) as the compound, how does the outcome read?
Answer: active

Question: With CCC(=O)c1ccc2c(c1)N(CCCN(C)C)c1ccccc1S2 as the compound, how does the outcome read?
Answer: inactive

Question: With OCCN1CCN(CCCN2c3ccccc3C=Cc3ccccc32)CC1 as the compound, how does the outcome read?
Answer: inactive

Question: For CCNC(=O)N1CCN(CCCC(c2ccc(F)cc2)c2ccc(F)cc2)CC1, which outcome is on record?
Answer: inactive

Question: With C(=C\c1ccccc1)/CN1CCN(C(c2ccccc2)c2ccccc2)CC1 as the compound, how does the outcome read?
Answer: inactive

Question: Which outcome does the source give for COC(=O)[C@@H](N)Cc1ccc(O)c(O)c1 here?
Answer: inactive

Question: For CCCCc1ncc(/C=C(\Cc2cccs2)C(=O)O)n1Cc1ccc(C(=O)O)cc1, which outcome is on record?
Answer: inactive

Question: Which outcome does the source give for O=C(O)CN(CCOCCOCCN(CC(=O)O)CC(=O)O)CC(=O)O here?
Answer: inactive

Question: Which outcome does the source give for O=C(O)CP(=O)(O)O here?
Answer: inactive

Question: With N[C@@H](COP(=O)(O)O)C(=O)O as the compound, how does the outcome read?
Answer: inactive

Question: For CCN(CC)CCCN(c1ccccc1)C1Cc2ccccc2C1, which outcome is on record?
Answer: inactive

Assay: MELAS cybrid and Rieske KO viability enhancers – cell-based, MELAS cybrids, Rieske KO mouse fibroblasts, CellTiter-Glo, primary screen (AID 1508586;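 active = mean z-score across replicates of 1.96 or higher in either the MELAS or the Rieske mutant cell line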;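 note: z relative to plate mean and SD of compound and empty wells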)
Conditions: MELAS cybrid survival, low glucose, CellTiter-Glo 48 h; stronger effect = higher value

Question: For CCn1c(=O)c2c(nc(C=Cc3ccc(OC)c(OC)c3)n2C)n(CC)c1=O, which z-score is on record?
Answer: 0.103 (inactive)

Question: With NC(CO)(CO)CO as the compound, how does the z-score read?
Answer: -0.338 (inactive)

Question: Which z-score does the source give for NC(=O)c1cn(Cc2c(F)cccc2F)nn1 here?
Answer: -0.0452 (inactive)

Question: Which z-score does the source give for CC(=O)Oc1cc(C(F)(F)F)ccc1C(=O)O here?
Answer: -0.0694 (inactive) and 0.0403 (inactive)

Question: For COC(=O)C1=C(C#N)NC(C)=C(C(=O)OC(C)C)C1c1cccc([N+](=O)[O-])c1 (stereo not given), which z-score is on record?
Answer: -0.465 (inactive) and 0.607 (inactive)

Question: Which z-score does the source give for CCCCCCCCCCCCCCCCO here?
Answer: -0.285 (inactive)

Question: With COc1cc(C)c(C=CC(C)=CC=CC(C)=CC(=O)O)c(C)c1C as the compound, how does the z-score read?
Answer: -0.108 (inactive)

Question: Which z-score does the source give for C[N+](C)(C)CCOC(=O)CCC(=O)OCC[N+](C)(C)C here?
Answer: -0.659 (inactive)

Question: Which z-score does the source give for Cc1nc2c([nH]1)c(=O)n(C)c(=O)n2Cc1ccco1 here?
Answer: 0.342 (inactive)

Question: For CC(=O)[C@@]1(O)CC[C@H]2[C@@H]3CCC4=CC(=O)CC[C@]4(C)[C@H]3CC[C@@]21C, which z-score is on record?
Answer: -0.428 (inactive)

Question: Which z-score does the source give for COc1cc(C=O)ccc1O here?
Answer: -0.504 (inactive)

Question: With COC(=O)C1=C(C)NC(C)=C(C(=O)OC(C)(C)CN(C)CCC(c2ccccc2)c2ccccc2)C1c1cccc([N+](=O)[O-])c1 (stereo not given) as the compound, how does the z-score read?
Answer: -0.809 (inactive)

Question: Which z-score does the source give for COC(=O)C(c1ccccc1Cl)N1CCc2sccc2C1 (stereo not given) here?
Answer: -0.416 (inactive)

Question: Which z-score does the source give for OCCN1CCN(CCCN2c3ccccc3C=Cc3ccccc32)CC1 here?
Answer: -0.305 (inactive)

Question: For C(=C\c1ccccc1)/CN1CCN(C(c2ccccc2)c2ccccc2)CC1, which z-score is on record?
Answer: 0.0624 (inactive)

Question: For Nc1cccc2c1CN(C1CCC(=O)NC1=O)C2=O (stereo not given), which z-score is on record?
Answer: -0.434 (inactive)

Question: With CCCCc1ncc(/C=C(\Cc2cccs2)C(=O)O)n1Cc1ccc(C(=O)O)cc1 as the compound, how does the z-score read?
Answer: 0.334 (inactive)

Question: Which z-score does the source give for O=S(=O)(O)Oc1ccc(C(c2ccc(OS(=O)(=O)O)cc2)c2ccccn2)cc1 here?
Answer: -0.185 (inactive)

Same assay, conditions: Rieske KO mouse fibroblast survival, low glucose, CellTiter-Glo 72 h

Question: For CCn1c(=O)c2c(nc(C=Cc3ccc(OC)c(OC)c3)n2C)n(CC)c1=O, which z-score is on record?
Answer: 0.0933

Question: For NC(CO)(CO)CO, which z-score is on record?
Answer: -0.156

Question: With NC(=O)c1cn(Cc2c(F)cccc2F)nn1 as the compound, how does the z-score read?
Answer: -0.156

Question: Which z-score does the source give for CC(=O)Oc1cc(C(F)(F)F)ccc1C(=O)O here?
Answer: -0.153 and -0.0623

Question: Which z-score does the source give for COC(=O)C1=C(C#N)NC(C)=C(C(=O)OC(C)C)C1c1cccc([N+](=O)[O-])c1 (stereo not given) here?
Answer: 0.162 and 0.638

Question: Which z-score does the source give for CCCCCCCCCCCCCCCCO here?
Answer: -0.121

Question: For COc1cc(C)c(C=CC(C)=CC=CC(C)=CC(=O)O)c(C)c1C, which z-score is on record?
Answer: 0.793

Question: Which z-score does the source give for C[N+](C)(C)CCOC(=O)CCC(=O)OCC[N+](C)(C)C here?
Answer: -1.43

Question: Which z-score does the source give for Cc1nc2c([nH]1)c(=O)n(C)c(=O)n2Cc1ccco1 here?
Answer: -0.476

Question: For CC(=O)[C@@]1(O)CC[C@H]2[C@@H]3CCC4=CC(=O)CC[C@]4(C)[C@H]3CC[C@@]21C, which z-score is on record?
Answer: 0.151

Question: For COc1cc(C=O)ccc1O, which z-score is on record?
Answer: -0.136

Question: Which z-score does the source give for COC(=O)C1=C(C)NC(C)=C(C(=O)OC(C)(C)CN(C)CCC(c2ccccc2)c2ccccc2)C1c1cccc([N+](=O)[O-])c1 (stereo not given) here?
Answer: -0.0835

Question: Which z-score does the source give for COC(=O)C(c1ccccc1Cl)N1CCc2sccc2C1 (stereo not given) here?
Answer: 0.984

Question: Which z-score does the source give for OCCN1CCN(CCCN2c3ccccc3C=Cc3ccccc32)CC1 here?
Answer: -0.132

Question: For C(=C\c1ccccc1)/CN1CCN(C(c2ccccc2)c2ccccc2)CC1, which z-score is on record?
Answer: -0.105

Question: Which z-score does the source give for Nc1cccc2c1CN(C1CCC(=O)NC1=O)C2=O (stereo not given) here?
Answer: 0.686

Question: Which z-score does the source give for CCCCc1ncc(/C=C(\Cc2cccs2)C(=O)O)n1Cc1ccc(C(=O)O)cc1 here?
Answer: -0.876

Question: With O=S(=O)(O)Oc1ccc(C(c2ccc(OS(=O)(=O)O)cc2)c2ccccn2)cc1 as the compound, how does the z-score read?
Answer: -0.14
